From PubChem BioAssay (EPA / NIEHS) come the findings set out here.

Where “and” joins values, the source holds several entries; their conditions need not be identical. Equal values may be shown once. Records with an inconclusive call do not appear. Where a structure was tested more than once in an assay, its records may differ in their call. Calls of active or inactive are those of the source. Rule for the calls: active = hit-call score of the fitted dose curve at least 0.9, where 1 is the maximum; inconclusive = response in the unintended direction; inactive = score below 0.9.

Sequence of rat Opioid Receptor, Non-selective Binding, Oprm1 (gene 25601) (P33535 whole entry, looked up): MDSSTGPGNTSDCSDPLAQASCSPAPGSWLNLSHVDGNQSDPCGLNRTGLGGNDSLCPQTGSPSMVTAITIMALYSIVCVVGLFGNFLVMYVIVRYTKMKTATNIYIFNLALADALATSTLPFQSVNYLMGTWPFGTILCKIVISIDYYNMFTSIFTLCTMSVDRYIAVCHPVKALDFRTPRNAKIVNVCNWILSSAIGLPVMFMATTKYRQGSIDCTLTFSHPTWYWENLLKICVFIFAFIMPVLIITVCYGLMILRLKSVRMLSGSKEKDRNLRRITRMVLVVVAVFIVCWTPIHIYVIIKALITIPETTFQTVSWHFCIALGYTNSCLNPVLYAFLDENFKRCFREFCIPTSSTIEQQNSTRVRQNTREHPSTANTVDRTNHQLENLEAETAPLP
Sequence of rat Somatostatin Receptor (SST), Sstr1 (gene 25033) (P28646 whole entry, looked up): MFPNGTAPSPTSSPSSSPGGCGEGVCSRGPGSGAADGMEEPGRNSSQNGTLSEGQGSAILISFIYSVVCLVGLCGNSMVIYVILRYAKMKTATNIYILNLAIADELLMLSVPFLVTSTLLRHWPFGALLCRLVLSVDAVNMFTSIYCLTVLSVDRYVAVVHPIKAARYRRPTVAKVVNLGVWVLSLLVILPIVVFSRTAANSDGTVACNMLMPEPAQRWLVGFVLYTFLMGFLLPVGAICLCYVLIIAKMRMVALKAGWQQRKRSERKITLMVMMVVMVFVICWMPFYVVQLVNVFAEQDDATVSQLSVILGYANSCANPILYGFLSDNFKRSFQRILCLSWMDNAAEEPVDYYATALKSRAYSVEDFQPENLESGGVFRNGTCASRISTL

The first test has as its target rat Somatostatin Receptor (SST), Sstr1 (gene 25033) (UniProt P28646). The test is described as follows: NVS_GPCR_rSST: NovaScreen (NVS) G Protein-Coupled Receptor Assay for rat Somatostatin Receptor (SST) (AID 2283314). The method in brief:
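Single-concentration duplicate screen (25 uM), then concentration-response up to 50 uM for chemicals passing a threshold such as 30% inhibition. Membranes came from rat forebrain. Binding was measured 1 h post-dose by filter radiodetection and scintillation, relative to DMSO.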
For the compound `CCOC(=O)CC(SP(=S)(OC)OC)C(=O)OCC` (stereo not given), the compound was classed as inactive.
Regarding `CN(C)C(=S)SSC(=S)N(C)C`, the outcome was inactive.
As to `CS/C(C)=N/OC(=O)N(C)SN(C)C(=O)O/N=C(\C)SC`, the concentration at half-maximal activity (AC50) – broadly, the midpoint of the concentration-response curve, whichever way the signal moves – is 17.2 µM (active).
Take `COP(=S)(OC)Oc1nc(Cl)c(Cl)cc1Cl`: the compound was classed as inactive.

The target of the next test is rat Neonicotinoid receptor (NNR), Chrna7 (gene 25302) (UniProt Q05941). Put plainly: NVS_LGIC_rNNR_BungSens: NovaScreen (NVS) Ligand-Gated Ion Channel Assay for rat Neonicotinoid receptor (NNR) (AID 2283315). In a few lines: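 Rat cortical membrane preparation incubated 2.5 h with tritiated or iodinated radioligand and test chemical. Bound radioactivity was filtered and counted by scintillation, and displacement was analysed against DMSO.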
Sequence of rat Neonicotinoid receptor (NNR), Chrna7 (gene 25302) (Q05941 whole entry, looked up): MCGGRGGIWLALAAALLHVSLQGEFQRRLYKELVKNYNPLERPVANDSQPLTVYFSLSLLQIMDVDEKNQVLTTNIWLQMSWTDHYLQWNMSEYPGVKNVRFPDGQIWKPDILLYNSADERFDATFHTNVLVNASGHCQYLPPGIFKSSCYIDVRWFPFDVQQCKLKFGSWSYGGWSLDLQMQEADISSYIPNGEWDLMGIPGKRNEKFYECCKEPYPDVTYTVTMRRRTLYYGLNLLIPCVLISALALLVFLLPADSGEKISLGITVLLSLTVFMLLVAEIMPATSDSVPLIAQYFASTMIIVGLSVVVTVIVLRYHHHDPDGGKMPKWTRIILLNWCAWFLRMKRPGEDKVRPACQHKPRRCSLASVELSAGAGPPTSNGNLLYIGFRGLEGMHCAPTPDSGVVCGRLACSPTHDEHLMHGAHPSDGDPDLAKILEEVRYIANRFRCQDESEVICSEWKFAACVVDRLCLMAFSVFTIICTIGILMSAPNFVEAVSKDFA
Regarding `N#CC(CCc1ccc(Cl)cc1)(Cn1cncn1)c1ccccc1` (stereo not given), the compound was called inactive.
On to `CCOP(=S)(OCC)SCn1c(=O)oc2cc(Cl)ccc21`, for which the result was inactive.
In the case of `Cc1ccc(-c2c(Cl)nc(C#N)n2S(=O)(=O)N(C)C)cc1`, the AC50 was 8.72 µM (active).
Take `CNC(=O)ON=CC(C)(C)SC`: the outcome was inactive.

The next test concerns the target rat Opioid Receptor, Non-selective Binding, Oprm1 (gene 25601) (UniProt P33535). The test is described as follows: NVS_GPCR_rOpiate_NonSelective: NovaScreen (NVS) G Protein-Coupled Receptor Assay for rat Opioid Receptor, Non-selective Binding (AID 2283318). In a few lines: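 Filter-based radioligand displacement using rat forebrain membrane preparations, measured 1.5 h post-dosing. Single-concentration duplicate screen at 25 uM, follow-up in concentration series; activity taken as signal loss relative to DMSO.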
For the compound `O=C(Nc1ccccc1)Nc1ccnc(Cl)c1`, the concentration at half-maximal activity (AC50) was 32.3 µM (active).
With `C#CCOS(=O)OC1CCCCC1Oc1ccc(C(C)(C)C)cc1` (stereo not given), the outcome was inactive.
Turning to `COc1ccc(C(c2ccc(OC)cc2)C(Cl)(Cl)Cl)cc1`, the compound was called inactive.
As to `CCCC1COC(Cn2cncn2)(c2ccc(Cl)cc2Cl)O1` (stereo not given), the AC50 was 10.1 µM (active).
As for `CO/C=C(/C(=O)OC)c1ccccc1Oc1cc(Oc2ccccc2C#N)ncn1`, the AC50 is 6.66 µM (active) and the compound was classed as inactive.
For the compound `CS/C(C)=N/OC(=O)N(C)SN(C)C(=O)O/N=C(\C)SC`, the call was inactive.
For the compound `CCCCOC(=O)c1ccccc1C(=O)OCCCC`, the call was inactive.

For another test, the system named is NCBI gene 24521. Put plainly: NVS_IC_rKATPCh: NovaScreen (NVS) Ion Channel Assay for rat Potassium Channel, ATP-Sensitive (KATPCh) (AID 2283319). In a few lines:
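Primary duplicate screen at 25 uM, then singleton concentration series to 50 uM maximum, in a rat cortex membrane radioligand displacement assay. Binding measured by filtration and scintillation 2 h post-dose; DMSO baseline.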
For the compound `COC(=O)c1ccccc1C(=O)OC`, the call was inactive.
Same read-out and setting: the entry for `COC(=O)C(C)Oc1ccc(Oc2ccc(Cl)cc2Cl)cc1` (stereo not given) is “inactive”.
On to `CCCCNC(=O)OCC#CI`, for which the AC50 is 9.23 µM (active) and 12.3 µM (active).

Tested on in a further test: not listed separately
Put plainly: NVS_IC_rCaDHPRCh_L: NovaScreen (NVS) Ion Channel Assay for rat Calcium Channel, Type L, Dihydropyridine Site (CaDHPRCh_L) (AID 2283320). The method in brief: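 Rat cortex membrane preparation; dihydropyridine-site radioligand displacement read 1 h post-dose by filtration and scintillation. Primary single-point screen 25 uM in duplicate, then concentration series to 50 uM maximum; DMSO as negative control.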
As to `C#CCOS(=O)OC1CCCCC1Oc1ccc(C(C)(C)C)cc1` (stereo not given), the AC50 was 37.4 µM (active).
Same read-out and setting: the figure for `OC(c1ccc(Cl)cc1)(c1cncnc1)c1ccccc1Cl` (stereo not given) is 19 µM (active).
`COc1ccc(C(c2ccc(OC)cc2)C(Cl)(Cl)Cl)cc1`: the outcome was inactive.

A further test deals with Sodium channel protein type 1 subunit alpha (Rattus norvegicus) (UniProt P04774). Put plainly: NVS_IC_rNaCh_site2: NovaScreen (NVS) Ion Channel Assay for rat Sodium Channel, Site 2 (NaCh) (AID 2283322).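 Note: hit means loss of radioligand binding signal relative to DMSO so AC50 marks displacement.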 In a few lines:
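Initial duplicate single-point testing at 25 uM, followed by concentration-response runs for actives. Binding of radioligand to rat forebrain membranes quantified after 1 h via filter-based radiodetection.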
With `OC(c1ccc(Cl)cc1)(c1cncnc1)c1ccccc1Cl` (stereo not given), the half-maximal activity concentration (AC50) is 5.79 µM (active).
In the case of `CCCC1COC(Cn2cncn2)(c2ccc(Cl)cc2Cl)O1` (stereo not given), the AC50 was 25 µM (active).
For `Oc1ccccc1-c1ccccc1`, the call was inactive.
